Rows were chosen to be rich in hits. Some 0.74% of all compounds tested hit in one or more screens of this group.
TSHR antagonist – human thyrotropin receptor antagonism | TSHR-expressing cells, TSH-stimulated cAMP HTRF, 2 h; active compounds read low | activity change, negative = inhibition, % at 11.5 µM | P16473 | AID 504810 | 0.2% of 330,000 active;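 active = activity change below a set negative limit, meaning inhibition stronger than a set level, cut at about -70% in these data; inconclusive = activity change between two set negative limits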; also: % is scaled to controls: 0 for no effect and ±100 for the full control effect
Target sequence (P16473 whole entry, looked up): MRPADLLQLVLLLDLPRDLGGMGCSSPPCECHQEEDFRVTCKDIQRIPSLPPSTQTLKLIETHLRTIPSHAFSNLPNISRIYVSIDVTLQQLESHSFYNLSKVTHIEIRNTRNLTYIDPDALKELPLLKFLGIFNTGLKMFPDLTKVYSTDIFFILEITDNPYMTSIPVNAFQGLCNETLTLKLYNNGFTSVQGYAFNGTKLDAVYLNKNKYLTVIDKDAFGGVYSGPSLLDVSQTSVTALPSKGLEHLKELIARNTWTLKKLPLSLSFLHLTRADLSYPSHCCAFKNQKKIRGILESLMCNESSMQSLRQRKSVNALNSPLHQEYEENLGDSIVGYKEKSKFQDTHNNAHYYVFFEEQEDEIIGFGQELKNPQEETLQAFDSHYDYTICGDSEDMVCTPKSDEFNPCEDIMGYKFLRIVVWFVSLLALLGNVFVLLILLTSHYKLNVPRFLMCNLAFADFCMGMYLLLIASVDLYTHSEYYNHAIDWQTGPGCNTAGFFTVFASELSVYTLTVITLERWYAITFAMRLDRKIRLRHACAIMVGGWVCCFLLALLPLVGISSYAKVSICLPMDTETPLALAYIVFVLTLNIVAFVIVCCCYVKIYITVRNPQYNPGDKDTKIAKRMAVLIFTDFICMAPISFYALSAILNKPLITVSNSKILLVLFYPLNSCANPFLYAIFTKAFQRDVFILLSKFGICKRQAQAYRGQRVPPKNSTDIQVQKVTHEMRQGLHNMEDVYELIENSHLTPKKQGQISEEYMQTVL
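TSHR-expressing cells were treated with compounds, then stimulated with TSH at EC80 (4nM final) for 2 hours at 37 deg C. Cellular cAMP was measured by HTRF competition between lysate cAMP and cAMP-d2 for a cryptate-labelled anti-cAMP antibody.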
Akt phos inh – inhibitors of Akt phosphorylation. Neuro2A IGF-stimulated pAkt S473 HTRF, 20 min; active compounds read low. AID 651550. activity change, % for hits at 50 µM. 0.32% of 360,000 active; in the data active = activity change below about -80%; inconclusive = mostly about -51% to -80%; also: % is scaled to controls: 0 for no effect and ±100 for the full control effect
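Single-point screen (50 µM final compound) in Neuro2A cells stimulated 20 min with 6 nM IGF at 37 deg C. After lysis, Ser473-phosphorylated Akt read by HTRF (ex 330 nm, em 615/665 nm) as the 665/615 ratio.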
TCR activator – T cell receptor activation. primary human leukocytes, anti-CD3, IL-2 HTRF, 48 h. Potency, µM (titrated, usually from 9.22 µM), for inactives: top-dose activation of IL-2 secretion, most hits filed as activators. 330,000 tested, under 10 active; active = well fitted activation curve with a large enough effect; inconclusive = small, poorly fitted or top-dose-only effect, or another doubt; inactive = no such curve, though single readings can be large or run the other way; also: % of control where 0% means no effect
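Compounds are tested in HTS on primary human leukocytes co-incubated with a-CD3 beads for 48 hr. IL-2 output is measured by time-resolved FRET.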
CCT modulator – modulators of cytosolic chaperonin (CCT/TRiC) activity | purified chaperonin ATPase assay, HTRF ADP detection, 30 min | activity change, % (no concentration beside the values), hits read low | 0.3% of 360,000 active | AID 651819; in the data active = activity change below about -30%; also: % is scaled to controls: 0 for no effect and ±100 for the full control effect
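TRiC at 40 or 20 nM final (batch-dependent) in 30 mM Tris pH 7.4, 100 mM KCl, 5 mM MgCl2, 1 mM DTT, with compound at single 76 uM and 10 uM ATP, 30 min at 37 deg C. ADP detected by HTRF Transcreener, 665/615 ratio.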
Numbers without * were called inactive; i = inactive; ? = inconclusive; . = not tested or not shown; ! = a repeat was not active; [ ] = remark or other dose.

SMILES	TSHR antagonist	Akt phos inh	TCR activator	CCT modulator
O=S(=O)(NCC1CC1)c1cccc(S(=O)(=O)N2CCCC2)c1	-5.0	-111.5%*	-0.1%	-0.5
COC(=O)c1sccc1NC(=O)c1ccc(C)o1	12.2	i	-3.6%	0.0
Cc1cc(Cl)ccc1OCC(=O)NNC(=O)C1CCN(c2ncnc3sc(C)c(C)c23)CC1	-71.6*	i	-3.1%	-1.4
CC(C)Sc1nc2c(cnn2-c2ccccc2)c(=O)[nH]1	-16.9	i	-5.8%[46.1 µM]	-46.6*
COc1cccc(NC(=O)c2ccccc2-c2nc(-c3ccccc3)no2)c1	-12.2	i	-1.9%	-1.6
CCN(CC)S(=O)(=O)c1ccc(C)c(NC(=O)COc2ccc(Cl)cc2Br)c1	7.0	i	-3.3%[46.1 µM]	-55.9*
Cc1ccc(C(O)CN2C3=NCCCN3c3ccccc32)cc1 (stereo not given)	-2.1	i	6.0%[46.1 µM]	-0.6
Cc1ccc2cccc(SCC(=O)Nc3ccc(F)cc3)c2n1	7.7	i	6.2%	-73.8*
COc1ccc(CCCNC(=O)C2Cc3c(-c4ccc(NC(C)=O)cc4)ccnc3O2)cc1 (stereo not given)	.	i	.	-0.9
O=C(c1ccco1)N1CCC(c2nc(-c3ccc(F)cc3)no2)CC1	-28.6	i	1.2%	-34.8*
CCn1ncc(Br)c1C(=O)Nc1ccccc1OC	-8.8	i	-9.2%	-35.4*
COc1ccc(S(=O)(=O)NCCSCc2ccccc2C)cc1Br	1.1	-114.0%*	-3.2%	-0.1
Cc1nn(-c2ccccc2)c(Cl)c1/C=C1\SC(=S)N(CCCCCC(=O)O)C1=O	-18.8	i	-2.0%	-2.2
COc1ccccc1-c1c(C(F)(F)F)oc2cc(OC(=O)c3ccc([N+](=O)[O-])cc3)ccc2c1=O	9.8	i	2.9%	0.4
O=C(O)c1ccc(Nc2cc(Cl)c3nonc3c2[N+](=O)[O-])cc1	-0.3	i	6.7%	0.0
OC(CN1C2=NCCN2c2ccccc21)c1ccc2c(c1)OCO2 (stereo not given)	-2.7	-118.2%*	4.5%	-3.5
CCCC1C2C(=O)N(c3ccccc3)C(=O)C2ON1c1ccccc1 (stereo not given)	-6.0	i	-3.2%	-4.0
COCCCNC(=O)[C@@H](Cc1ccccc1)NC(=O)CC[C@H]1O[C@@H](n2ccc(=O)[nH]c2=O)[C@H](O)[C@@H]1O	.	i	.	-2.9
Nc1ncnc2nc(-c3ccccc3)[nH]c12	.	i	.	0.0
O=S(=O)(Nc1cccc(-n2cnnn2)c1)c1ccccc1C(F)(F)F	-136.0*	i	0.8%	-0.6
O=C(CSc1nncs1)Nc1nccs1	-6.1	i	-6.9%	-5.9
O=C(O)c1cc(N2C(=O)C3CC=CCC3C2=O)ccc1NCc1cccnc1 (stereo not given)	16.8	-116.0%*	0.4%	-2.9
COc1ccc(OC)c(CN2C(=O)CN(S(C)(=O)=O)CC2(C)C(=O)NC(C)C)c1 (stereo not given)	.	i	.	.
CCn1c(C(=O)NC2CCC(C)CC2)cc2sccc21 (stereo not given)	-8.7	.	3.8%	-80.2*
Cc1ccc2c(C(=O)N3CCN(c4ccccc4)CC3)cc(-c3cccnc3)nc2c1C	10.5	i	2.7%	-42.7*
SMILES	TSHR antagonist	Akt phos inh	TCR activator	CCT modulator
CC1(C)C(=O)N(OCc2ccccc2)C(C)(C)C(=O)N1OCc1ccccc1	-14.1	i	-2.1%	-31.9*
O=C(Nc1ccc(F)c(Cl)c1)[C@@H]1O[C@H](CO)[C@H](O)[C@H](O)[C@H]1O	.	i	.	0.7
CC(C)NC(=NCc1ccc(Cl)cc1Cl)Nc1ccccc1	-9.4	i	-1.8%	-1.1
Fc1ccc(CN2CCCCCC2)c(F)c1	7.8	i	-3.6%	-2.6
CN(Cc1ccco1)S(=O)(=O)c1csc(C(N)=O)c1	-138.9*	i	1.8%	1.5
O=C(CSc1ncnc2c1oc1ccccc12)Nc1cccc(Cl)c1	-9.1	-108.4%*	-6.0%	1.4
CCN1N=C(c2ccccc2)Cn2c1nc1ccccc12	-9.9	-106.7%*	-1.6%	-1.2
C1CCC(Nc2nnnn2C2CCCCC2)CC1	-2.5	-104.1%*	-0.3%	2.9
COc1cc(OC)cc(C(=O)NNC(=S)NC2CC2)c1	-7.4	i	0.8%	-0.9
CCOC(=O)c1ccccc1NC(=O)Cc1c(C(=O)O)n(C)c2ccccc12	-9.3	i	-3.3%	-0.1
C[C@@H]1CN([C@@H](C)CO)C(=O)c2cc(NC(=O)c3ccncc3)ccc2O[C@@H](C)CCCCO[C@@H]1CN(C)C(=O)Cc1ccccc1	.	i	.	-0.6
Cc1cc2c(=Cc3ccc(N(C)C)cc3)c3ccccc3n2[n+]1C	.	i	3.1%	-45.0*
Cc1ccc(CC(=O)NC(C)CCc2ccccc2)cc1 (stereo not given)	-8.2	i	2.6%	0.8
COC(=O)c1cc2c(-c3ccccc3)cc3ccccn3c-2c1C(=O)OC	-1.3	i	-0.8%	-1.2
COc1cccc(Nc2c(F)c(OC)c(F)c(F)c2C(=O)O)c1	-1.8	i	-4.2%	-0.8
CCN1CCN(C(=O)c2c(-c3c(Cl)cccc3Cl)noc2C)CC1	-8.5	i	-6.4%	-1.0
COc1ccc(CN(C)S(=O)(=O)c2nnc(NC(=O)c3cccc(C)c3)s2)cc1OC	-35.3	i	-7.7%	1.8
CC(C)CCN(Cc1ccco1)S(=O)(=O)c1csc(C(N)=O)c1	-14.9	i	7.6%	1.3
CCN1CCCC1CNC(=O)C(=O)NCCc1ccc(OC)c(OC)c1 (stereo not given)	2.0	i	3.6%	-33.6*
COc1ccc(C2C3=C(NCCN=C3c3ccccc3)C(=O)N2c2ccccc2)c(OC)c1 (stereo not given)	16.1	i	.	-59.6*
O=Cc1ccc(N2CCCCCC2)cc1	7.2	-127.8%*	-2.1%	0.5
COC(=O)C1=NN(c2ccccc2)C2(S1)SC(C(C)=O)=C(C)N2c1ccccc1 (stereo not given)	-11.7	-137.9%*	0.0%	1.6
CCc1cc(C(=O)OC)c(NC(=O)c2ccoc2C)s1	-7.4	i	2.5%	-44.6*
O=C(NNc1ccc(Cl)cc1)C1CCC1	5.1	i	-7.0%	-36.0*
COc1ccc(CCNC(=O)COC(=O)/C=C/c2ccc(OC)cc2OC)cc1	29.5	i	0.2%[46.1 µM]	0.0
SMILES	TSHR antagonist	Akt phos inh	TCR activator	CCT modulator
O=C1C2=C(C(c3ccccc3)=NCCN2)C(c2cccc([N+](=O)[O-])c2)N1c1ccccc1 (stereo not given)	1.6	i	0.8%	-0.6
O=C(/C=C/c1ccc(Cl)cc1)NCCN1CCOCC1	-2.3	-95.3%*	12.5%	0.0
Oc1ccc(/C=N/NC(=S)NCc2ccco2)cc1	.	-115.7%*	-5.7%	-2.3
CCOc1ccc(C(=O)NCc2ccc3c(c2)OCO3)cc1OCC	-7.8	i	-7.4%	0.2
CCC(C)c1ccc(NC(=S)N2CCN(C(=O)C3CCCO3)CC2)cc1 (stereo not given)	4.1	i	-2.4%	-74.0*
Cn1c(CNC(=O)C(Cc2ccccc2)NC(=O)c2ccccc2)cc(=O)n(C)c1=O (stereo not given)	-144.3*	i	6.3%	3.2
C=CCn1c(SCCC(=O)O)nnc1-c1cccs1	4.3	i	1.3%[46.1 µM]	0.2
O=C(NCCN1CCOCC1)c1c(O)nc2ccccn2c1=O	1.8	.	-6.0%	-71.5*
CCCCn1c(CN2CCN(C)CC2)nc2ccccc21	34.8	-116.0%*	9.5%	1.3
